The results in this text go back to PubChem BioAssay.

For test [1], the system named is Plasmodium falciparum Sir2 (PF13_0152, Sir2A). As to the kind of experiment: Plasmodium falciparum Sir2A binding compounds – biochemical, small-molecule microarray, 635 nm fluorescence, primary screen (AID 1098).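 Also: score merges spot fluorescence intensity with its signal-to-noise ratio.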 The following applies: fluorescence 635 nm, higher = more signal.
Test [2] is described as follows: probe aDKK1 binding to arrayed compounds – biochemical, biotinylated probe, 635/667 nm fluorescence, primary screen (AID 1099).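 Also: score merges 667nm spot fluorescence with signal to noise across triplicate slides.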 As to conditions: small-molecule microarray, higher = more signal.
The nature of test [3]: probe aCHRDL2 binding to arrayed compounds – biochemical, biotinylated probe, 635/667 nm fluorescence, primary screen (AID 1100). As to conditions: small-molecule microarray, higher = more signal.
A short description of test [4]: change in splice reporter luminescence, either direction, cell-based, HEK293, spliceosome inhibition project, primary screen (AID 1101).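 Also: HEK293 cells carrying a splicing-competent luciferase reporter gene; test concentration not given here.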 As to conditions: HEK293 splicing luciferase reporter, 24 h, higher = more signal, called active from +8 up or from −8 down. Background: In a reporter assay the amount or activity of a reporter protein is the signal.
For test [5], the target named is Fibroblast growth factor 10 (Homo sapiens) (UniProt O15520). As to the kind of experiment: compounds binding fibroblast growth factor 10 – biochemical, small-molecule microarray, 635 nm fluorescence, primary screen (AID 1102). As to conditions: FGF10 binding, fluorescence 635 nm, higher = more signal.
Fibroblast growth factor 10 (Homo sapiens), sequence (O15520 whole entry, looked up): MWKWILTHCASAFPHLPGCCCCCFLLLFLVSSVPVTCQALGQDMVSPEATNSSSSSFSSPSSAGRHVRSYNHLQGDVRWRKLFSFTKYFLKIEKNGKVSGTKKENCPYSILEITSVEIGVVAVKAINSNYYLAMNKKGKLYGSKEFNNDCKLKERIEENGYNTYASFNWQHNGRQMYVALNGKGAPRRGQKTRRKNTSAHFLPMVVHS
Test [6] concerns glycogen synthase kinase-3 (GSK3A per assay name; protocol says GSK3B). As to the kind of experiment: compounds binding glycogen synthase kinase-3 – biochemical, small-molecule microarray, 635 nm fluorescence, GSK3A, primary screen (AID 1103). Also: the record names both GSK3A and GSK3B. The following applies: fluorescence 635 nm, higher = more signal.
For test [7], the target named is Epidermal growth factor receptor (Homo sapiens) (UniProt P00533). As to the kind of experiment: compounds binding epidermal growth factor receptor – biochemical, small-molecule microarray, 635 nm fluorescence, primary screen (AID 1104).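 Also: score merges 667 nm emission intensity with spot signal to noise over triplicate slides.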 As to conditions: EGFR binding, higher = more signal.
Epidermal growth factor receptor (Homo sapiens), sequence (P00533 whole entry, looked up): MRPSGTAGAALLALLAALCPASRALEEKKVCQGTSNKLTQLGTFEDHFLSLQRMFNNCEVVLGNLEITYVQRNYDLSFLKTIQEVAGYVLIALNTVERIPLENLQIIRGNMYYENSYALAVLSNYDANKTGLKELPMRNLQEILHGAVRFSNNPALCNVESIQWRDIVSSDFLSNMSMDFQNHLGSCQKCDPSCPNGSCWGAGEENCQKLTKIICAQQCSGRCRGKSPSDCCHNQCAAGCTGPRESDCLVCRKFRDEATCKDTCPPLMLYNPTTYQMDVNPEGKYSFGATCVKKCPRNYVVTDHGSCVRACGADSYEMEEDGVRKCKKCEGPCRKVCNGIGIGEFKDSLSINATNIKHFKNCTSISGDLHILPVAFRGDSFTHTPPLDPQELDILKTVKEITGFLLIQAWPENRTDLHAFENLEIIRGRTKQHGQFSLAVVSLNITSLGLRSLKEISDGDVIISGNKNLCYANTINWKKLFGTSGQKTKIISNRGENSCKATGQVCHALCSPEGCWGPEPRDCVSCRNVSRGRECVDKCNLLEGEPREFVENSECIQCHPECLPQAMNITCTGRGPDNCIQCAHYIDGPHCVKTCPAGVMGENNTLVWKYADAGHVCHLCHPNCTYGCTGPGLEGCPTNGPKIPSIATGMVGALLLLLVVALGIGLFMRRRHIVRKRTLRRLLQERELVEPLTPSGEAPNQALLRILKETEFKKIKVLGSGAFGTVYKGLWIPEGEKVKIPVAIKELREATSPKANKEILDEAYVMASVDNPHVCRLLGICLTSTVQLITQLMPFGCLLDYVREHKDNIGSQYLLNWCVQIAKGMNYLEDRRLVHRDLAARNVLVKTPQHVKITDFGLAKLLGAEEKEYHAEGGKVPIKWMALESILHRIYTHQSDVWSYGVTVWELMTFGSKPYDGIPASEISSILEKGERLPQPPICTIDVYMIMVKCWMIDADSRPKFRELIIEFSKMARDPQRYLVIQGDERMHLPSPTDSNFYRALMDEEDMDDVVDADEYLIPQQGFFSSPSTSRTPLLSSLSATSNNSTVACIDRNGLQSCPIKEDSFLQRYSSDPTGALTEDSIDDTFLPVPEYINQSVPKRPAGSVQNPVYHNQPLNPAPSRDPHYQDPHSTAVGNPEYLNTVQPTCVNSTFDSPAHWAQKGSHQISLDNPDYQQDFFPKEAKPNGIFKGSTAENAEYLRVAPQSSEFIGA
The target of test [8] is Follistatin-related protein 3 (Homo sapiens) (UniProt O95633). As to the kind of experiment: compounds binding follistatin-related protein 3 – biochemical, small-molecule microarray, 635 nm fluorescence, primary screen (AID 1105).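 Also: score merges emission near 667 nm and signal to noise per printed spot across three slides.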 The following applies: FSTL3 binding, higher = more signal.
Follistatin-related protein 3 (Homo sapiens), sequence (O95633 whole entry, looked up): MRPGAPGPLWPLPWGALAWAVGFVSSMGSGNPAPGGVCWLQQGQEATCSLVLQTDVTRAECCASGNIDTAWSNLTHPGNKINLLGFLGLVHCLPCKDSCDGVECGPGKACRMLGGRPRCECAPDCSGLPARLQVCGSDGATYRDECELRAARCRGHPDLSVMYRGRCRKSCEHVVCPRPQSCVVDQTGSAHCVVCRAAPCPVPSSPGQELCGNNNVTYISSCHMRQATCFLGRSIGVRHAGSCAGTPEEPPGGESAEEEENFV
In test [9] the target is Dickkopf-related protein 1 (Homo sapiens) (UniProt O94907). As to the kind of experiment: small molecules binding DKK1 protein – biochemical, small-molecule microarray, 635 nm fluorescence scan, primary screen (AID 1106).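 Also: score merges emission near 667 nm with signal to noise over three replicate slides.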 As to conditions: higher = more signal.
Dickkopf-related protein 1 (Homo sapiens), sequence (O94907 whole entry, looked up): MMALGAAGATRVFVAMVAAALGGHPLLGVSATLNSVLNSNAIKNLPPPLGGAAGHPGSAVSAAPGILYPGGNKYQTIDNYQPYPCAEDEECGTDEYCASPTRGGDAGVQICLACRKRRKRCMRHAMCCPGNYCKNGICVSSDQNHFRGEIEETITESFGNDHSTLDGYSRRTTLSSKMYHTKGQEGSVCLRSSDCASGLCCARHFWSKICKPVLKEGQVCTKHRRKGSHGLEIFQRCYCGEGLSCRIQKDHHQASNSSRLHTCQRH
The subject of test [10] is Inhibin beta A chain (activin A). As to the kind of experiment: small molecules binding activin A – biochemical, small-molecule microarray, 635 nm fluorescence scan, primary screen (AID 1107).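 Also: mouse activin A protein probed at 4.33 µg/mL on printed slides; score merges bound-protein fluorescence near 667 nm with spot signal-to-noise.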 As to conditions: INHBA, higher = more signal.
Test [11] deals with Human papillomavirus type 1a protein E7 (residues 44-93). As to the kind of experiment: small molecules binding HPV E7 44-93 – biochemical, small-molecule microarray, residues 44-93, 635 nm fluorescence, primary screen (AID 1108).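 Also: E7 fragment applied at 1 µg/mL in TBST for 1 h at 4 C; score combines spot fluorescence with its signal to noise ratio.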 The following applies: fluorescence 635 nm, higher = more signal.
Test [12] is described as follows: hepatitis C replication reporter changes, two-sided – Huh7 cells, luciferase reporter, HCV replication inhibitor project, primary screen (AID 1109).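 Also: huh7 hepatoma cells harbouring a luciferase neomycin HCV replicon reporter; luciferase luminescence as measure of HCV replicon replication; test concentration not given here.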 As to conditions: Huh7 HCV replicon luciferase reporter, 48 h; higher = more signal.
Test [13] addresses Left-right determination factor 2 (Homo sapiens) (UniProt O00292). As to the kind of experiment: small molecules binding LEFTY2 protein – biochemical, small-molecule microarray, 635 nm fluorescence scan, primary screen (AID 1110). The following applies: higher = more signal.
Test [14] concerns the target Calmodulin-1 (Homo sapiens) (UniProt P0DP23). As to the kind of experiment: small molecules binding calmodulin-1 with EGTA – biochemical, small-molecule microarray, Cy5-labelled CALM1, profiling panel (AID 1111).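 Also: labelled calmodulin applied in Tris saline Tween buffer holding calcium plus EGTA and DTT.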 As to conditions: Cy5-CALM1 binding fluorescence, higher = more signal.
Test [15] shares this target. As to the kind of experiment: small molecules binding Ca-loaded calmodulin-1 – biochemical, small-molecule microarray, Cy5-labelled CALM1, plus calcium, artefact control for SMM control-protein annotation, profiling panel (AID 1112).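 Also: score merges spot fluorescence with signal to noise from triplicate slides.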 As to conditions: Cy5-CALM1 binding fluorescence, higher = more signal.
Test [16] can be described thus: probe aWnt5a binding to arrayed compounds – biochemical, biotinylated probe, 635/667 nm fluorescence, primary screen (AID 1113).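 Also: score merges 667 nm fluorescence intensity with signal-to-noise per printed feature.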 As to conditions: small-molecule microarray, higher = more signal.
The nature of test [17]: probe aShh binding to arrayed compounds – biochemical, biotinylated probe, 635/667 nm fluorescence, primary screen (AID 1114).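 Also: probe is biotin-labelled aShh protein from a stem cell growth factor screen; measures binding of labelled protein to compounds printed on the slide; score merges feature fluorescence at 667 nm with signal-to-noise.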 As to conditions: small-molecule microarray, higher = more signal.
A short description of test [18]: probe aNog binding to arrayed compounds – biochemical, biotinylated probe, 635/667 nm fluorescence, primary screen (AID 1115).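 Also: probe is biotinylated aNog protein used at 0.15 µg/mL for 1 h at 4 C; z-score combines 667 nm fluorescence of each spot with its signal to noise.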 As to conditions: small-molecule microarray, higher = more signal.
In test [19] the target is Torsin-1A-interacting protein 1 (Homo sapiens) (UniProt Q5JTV8). As to the kind of experiment: compound microarray binding of lysate hLAP1 – cell lysate, small-molecule microarray, COS7 lysate, 635/667 nm fluorescence, primary screen (AID 1116). As to conditions: 635 nm fluorescence, higher = more signal.
Torsin-1A-interacting protein 1 (Homo sapiens), sequence (Q5JTV8 whole entry, looked up): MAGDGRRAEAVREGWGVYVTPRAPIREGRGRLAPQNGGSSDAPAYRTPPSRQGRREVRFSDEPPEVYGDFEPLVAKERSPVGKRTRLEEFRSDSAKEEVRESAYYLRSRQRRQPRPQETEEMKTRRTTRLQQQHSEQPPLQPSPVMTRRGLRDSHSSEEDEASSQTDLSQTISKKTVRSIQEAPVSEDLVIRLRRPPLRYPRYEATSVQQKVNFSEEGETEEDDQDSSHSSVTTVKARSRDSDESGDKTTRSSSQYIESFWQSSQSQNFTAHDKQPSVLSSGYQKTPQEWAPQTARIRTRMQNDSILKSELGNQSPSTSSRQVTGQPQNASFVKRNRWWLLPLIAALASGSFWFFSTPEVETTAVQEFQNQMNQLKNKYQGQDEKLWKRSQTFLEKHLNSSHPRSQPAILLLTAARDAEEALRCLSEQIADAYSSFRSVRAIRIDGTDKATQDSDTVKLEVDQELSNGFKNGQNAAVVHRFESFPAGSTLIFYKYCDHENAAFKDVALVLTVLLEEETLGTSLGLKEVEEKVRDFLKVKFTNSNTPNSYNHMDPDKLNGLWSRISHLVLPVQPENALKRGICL
Test [20] addresses Alpha-bungarotoxin (Bungarus multicinctus) (UniProt P60615). As to the kind of experiment: compounds binding labelled alpha-BTX control protein – biochemical, small-molecule microarray, Alexa647 label, 635/667 nm fluorescence, artefact control for SMM control protein annotation, profiling panel (AID 1117). As to conditions: alpha-BTX-A647 binding fluorescence, higher = more signal.

Calls of active or inactive are those of the source.

Left-right determination factor 2 (Homo sapiens), sequence (O00292 whole entry, looked up): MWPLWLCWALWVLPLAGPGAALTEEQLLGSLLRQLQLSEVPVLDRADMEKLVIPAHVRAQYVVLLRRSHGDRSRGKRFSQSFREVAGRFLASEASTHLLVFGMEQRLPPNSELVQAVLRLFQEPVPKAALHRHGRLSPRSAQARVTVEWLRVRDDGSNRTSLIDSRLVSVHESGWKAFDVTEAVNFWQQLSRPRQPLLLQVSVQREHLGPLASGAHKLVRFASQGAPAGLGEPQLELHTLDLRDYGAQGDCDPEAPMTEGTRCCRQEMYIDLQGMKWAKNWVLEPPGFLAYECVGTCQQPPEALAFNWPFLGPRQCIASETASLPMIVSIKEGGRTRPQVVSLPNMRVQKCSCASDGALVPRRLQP
Alpha-bungarotoxin (Bungarus multicinctus), sequence (P60615 whole entry, looked up): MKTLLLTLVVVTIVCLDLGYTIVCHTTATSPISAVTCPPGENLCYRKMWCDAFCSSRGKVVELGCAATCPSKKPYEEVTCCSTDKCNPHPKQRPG

For the molecule `C=CCN1C(=O)[C@]2(O[C@H](CCn3cc([C@H](O)c4ccccc4)nn3)[C@@H]([Si](C)(C)c3ccc(OC)cc3)[C@@H]2C)c2cc(NC(=O)c3ccc(OC)cc3)ccc21`, the composite z-score was 0.73 in test [1]; -0.125 in test [2]; 0.349 in [3]; 0.028 in test [5]; -0.131 in test [6]; 0.108 in test [7]. Moreover, the composite z-score in [8] was 0.527; in [9], 0.598; in test [10], 0.961; in [11], 1.15; in test [13], 0.5; in test [14] it was -0.0632. The composite z-score in test [15] was -0.564; in [16] it was -0.0748; in test [17] it was -0.221; in test [18] it was -0.124; in [19], 0.725; in test [20], 0.464. Also, the z-score is -0.768 (inactive) in test [4] and -4.74 in test [12].
Turning to `CC(=O)OCC1C2CC[C@H]3C(OCc4ccc(F)cc4C(F)(F)F)OC[C@]4(C)[C@H]3C2=C(CN4C(=O)OC(C)(C)C)[C@H](C)C1COC(C)=O` (stereo not given in full), the composite z-score was 0.547 in test [1]; 0.547 in test [2]; 1.06 in [3]; 0.398 in test [5]; -0.466 in test [6]; -1.08 in [7]. For the same molecule, the composite z-score was -0.925 in test [8]; -1.31 in test [9]; 0.838 in [10]; 0.359 in [11]; -1.65 in test [13]; 1.95 in test [14]. Further, the composite z-score in [15] was 1.19; in test [16], 0.591; in test [17], 0.338; in test [18], 0.182; in test [19] it was -0.212; in [20] it was 0.668. Besides, the z-score in test [4] was -0.329 (inactive); in [12] it was -0.834.
For `COc1ccc(C(=O)Nc2ccc(CN3C(=O)[C@@]4(O[C@@H](CCn5cc(CCO)nn5)[C@H]([Si](C)(C)c5ccc(OC)cc5)[C@H]4C)c4ccccc43)cc2)cc1`, the composite z-score in test [1] turned out to be 1.36; in [2], 0.635; in test [3] it was 0.559; in [5] it was 0.939; in test [6], 1.14; in test [7] it was 0.492. In addition, the composite z-score was 1.28 in test [8]; 1 in test [9]; 1.57 in test [10]; 1.33 in test [11]; 0.904 in test [13]; -0.0429 in test [14]. The composite z-score in test [15] is -0.668; in test [16] it was 0.0433; in test [17] it was -0.0146; in [18], 0.0117; in test [19] it was 1.09; in [20], 0.829. The z-score in test [4] is -1.8 (inactive); in test [12], -5.11.
On to `COc1ccc([Si](C)(C)[C@H]2[C@H](CC(=O)N3Cc4ccccc4C[C@H]3CO)O[C@@]3(C(=O)N(c4ccccc4)c4ccccc43)[C@@H]2C)cc1`, for which the composite z-score in [1] is 1.64; in test [2], -0.179; in [3] it was -0.339; in [5] it was 1.11; in test [6], 1.27; in test [7], 1.13. Besides, the composite z-score in test [8] turned out to be 1.45; in test [9], 0.75; in [10] it was 1.47; in test [11], 1.35; in test [13], 0.949; in test [14] it was 0.392. Also, the composite z-score in test [15] was -0.987; in [16], 0.127; in [17], -0.0119; in test [18], -0.542; in [19], 1.7; in test [20], 1.69. The values for the z-score in test [4] and in test [12] were -0.691 (inactive) and -3.46, respectively.
Take `C=CCNC(=O)[C@@H]1[C@H]2C(=O)O[C@H](c3ccccc3)[C@H](c3ccccc3)N2[C@H](c2ccc(OCCO)cc2)[C@@]12C(=O)Nc1ccc(C#CC3(O)CCCCCC3)cc12`: the composite z-score in [1] worked out at 1.42; in [2], 0.535; in test [3], 0.65; in test [5], 0.986; in test [6], 1.22; in [7], 0.378. Also, the composite z-score is 0.826 in test [8]; 0.371 in test [9]; -0.0995 in [10]; 1.12 in [11]; 0.367 in test [13]; 0.92 in [14]. The composite z-score was 0.0835 in test [15]; -0.0203 in test [16]; -0.278 in test [17]; 0.822 in [18]; 0.699 in test [19]; 1.35 in test [20]. Further, the figures for the z-score in [4] and in [12] were -1.43 (inactive) and -2.43, respectively.
As for `CN1C(=O)C2C(C1=O)C1C=C(CCCO)C2C(C2CC2)N1Cc1cccc(OC(F)(F)F)c1` (stereo not given), the composite z-score in test [1] was 1.79; in test [2], -0.656; in [3], 0.512; in [5] it was -0.268; in test [6], 0.393; in test [7] it was -0.783. The composite z-score in test [8] is 0.0703; in test [9] it was -0.521; in [10] it was 0.722; in test [11], 1.4; in test [13] it was -0.306; in test [14], 0.807. For the same molecule, the composite z-score is 0.951 in test [15]; -0.0944 in [16]; -0.0709 in test [17]; -0.0964 in test [18]; 1.56 in test [19]; 0.786 in test [20]. In addition, the z-score in test [4] was -0.511 (inactive); in test [12] it was -1.4.
Regarding `CCC(CC)C(O)C1C=CC2C(=O)N(c3ccccc3)C(=O)C2N1Nc1ccccc1F` (stereo not given), the composite z-score in test [1] is 1.17; in test [2], 0.373; in [3], 0.481; in test [5] it was 0.412; in test [6], 0.554; in test [7], 0.0005. Moreover, the composite z-score is 0.226 in test [8]; -0.445 in test [9]; 0.704 in test [10]; 1.2 in test [11]; -0.527 in test [13]; 0.189 in test [14]. Besides, the composite z-score was 0.25 in test [15]; 0.612 in test [16]; -0.214 in [17]; 0.53 in test [18]; 0.447 in test [19]; 1.39 in test [20]. Also, the z-score was -0.115 (inactive) in test [4] and -0.171 in [12].
As for `COC(=O)[C@@]1(Cc2ccc(F)cc2)[C@H]2c3cc(C(=O)N4CCCC4)n(Cc4ccccn4)c3C[C@H]2CN1C(=O)c1ccccc1`, the composite z-score in test [1] turned out to be 0.919; in test [2], 0.757; in [3], 1.08; in test [5], 0.426; in test [6], 0.453; in test [7], 0.214. For the same molecule, the composite z-score in test [8] was 0.156; in test [9] it was -0.398; in test [10], 0.855; in test [11] it was 1.42; in test [13], -0.649; in test [14], 1.36. Besides, the composite z-score came to 0.652 in test [15]; 0.139 in [16]; 0.704 in test [17]; 0.874 in test [18]; 1.33 in [19]; 0.23 in test [20]. Further, the z-score was -1.88 (inactive) in [4] and -1.73 in test [12].
